In the library only some 19% were active in any assay of this set; here they are far more common.
Pf growth 48h – inhibits P. falciparum growth in the first generation, 48 h; P. falciparum luciferase growth in erythrocytes, 48 h; Potency, µM (doses to about 28.7 µM), inactives show top-dose activity change, negative = inhibition, hits mostly inhibitors; 310,000 tested, 5.9% active; also: potency is read from the fitted curve at half-maximal effect; % is scaled to controls: 0 for no effect and ±100 for the full control effect
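Growth was read as firefly luciferase luminescence after a 48 h, 37 C, 5% CO2 exposure of compounds to reporter-bearing P. falciparum cultures (0.1% parasitemia, 2% hematocrit final) in Albumax-supplemented RPMI 1640.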
CHX counter – counter-screen hit for Shiga toxin inhibitors, cycloheximide | cell reporter, cycloheximide protein synthesis inhibition counterscreen | max response, % | 300,000 tested, 12% active | AID 2314; in the data active = max response mostly above about 13%, no sharp cut-off; inactive = mostly below about 14%; also: read at 38.3 µM for the half of the compounds with a filed dose; 0% is about no effect
Lassa entry inh – inhibitors of Lassa virus binding or cell entry; Lassa virus pseudotype entry inhibition, cell reporter; AID 540256; Potency, µM (series often up to 37.9 µM), inactives show top-dose activity change, negative = inhibition, hits mostly inhibitors; 300,000 tested, 1.2% active; calls by dose curve; tested in HEK293 cells; also: potency is read from the fitted curve at half-maximal effect; % is scaled to controls: 0 for no effect and ±100 for the full control effect; nearly all actives have a fitted effect of over 50% in size
Marburg entry inh – blocks Marburg virus binding to or entry into cells | Marburg virus pseudotyped entry inhibition, cell reporter | Potency, µM (series often up to 37.8 µM), for inactives: at the highest dose activity change, negative = inhibition, actives largely listed as inhibitors | 300,000 tested, 1.8% active | AID 540276; calls by dose curve; tested in HEK293 cells; also: potency is read from the fitted curve at half-maximal effect; % is scaled to controls: 0 for no effect and ±100 for the full control effect
Pf growth 96h – P. falciparum growth inhibition at 96 hour, primary screen for plastid delayed-death inhibitors | P. falciparum luciferase reporter growth, 96 h | Potency, µM (titrated, usually from 28.7 µM), for inactives: at the top dose activity change, negative = inhibition, most hits filed as inhibitors | 320,000 tested, 6.9% active | AID 504834; also: potency is read from the fitted curve at half-maximal effect; % is scaled to controls: 0 for no effect and ±100 for the full control effect
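Compounds incubated with erythrocytes infected by luciferase-expressing P. falciparum (2% hematocrit, 0.05% parasitemia final) for 96 hours, 37 C in 5% CO2. Growth inhibition scored as decreased luciferase luminescence.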
Shiga toxin inh – inhibitors of Shiga toxin in Vero cells | 290,000 tested, 9.2% active | AID 2315 | inhibition, % at 38.7 µM | Vero cells, Shiga toxin protein synthesis inhibition reporter; in the data active = inhibition mostly above about 28%, no sharp cut-off; inactive = mostly below about 43%; also: 0% is about no effect
* = called active by the depositor; [ ] = another dose, or the depositor's remark. Unless noted, calls follow the shape of the dose curve; as a rule, active = well fitted inhibition curve with a large enough effect; inconclusive = small, poorly fitted or top-dose-only effect, or another doubt; inactive = no such curve, though single readings can be large or run the other way.

Results for O=C(Cn1c(=O)n(Cc2ccccc2)c(=O)c2sc3ccccc3c21)NCc1ccccc1Cl ?
Lassa entry inh: inconclusive; Marburg entry inh: 7.4%[46.1 µM]

Results for O=C(N/N=C\c1c(O)ccc2ccccc12)c1ccc(S(=O)(=O)N2CCCCC2)cc1 ?
Pf growth 48h: 1.47µM*; CHX counter: -2.0; Lassa entry inh: inconclusive; Marburg entry inh: 1.26µM*; Pf growth 96h: 85.1%; Shiga toxin inh: -16.0

What do the screens show for `Cc1cc(C)cc(NC(=O)C2CCCN(S(=O)(=O)c3cnc[nH]3)C2)c1` (stereo not given)?
Pf growth 48h: 2.4%; CHX counter: -1.5; Pf growth 96h: 3.29µM*; Shiga toxin inh: 1.5

Results for CCOc1ccc(OCc2ccc(C(=O)N/N=C(\C)c3ccccn3)cc2)cc1 ?
Pf growth 48h: 0.37µM*; CHX counter: 40.5*; Lassa entry inh: 11.2µM*; Marburg entry inh: 7.94µM*; Pf growth 96h: 0.37µM*; Shiga toxin inh: 62.3

How did C=CCc1ccc(OCCOc2cccc3cccnc23)c(OC)c1 do in these assays?
Pf growth 48h: inconclusive; CHX counter: -0.8; Lassa entry inh: 1.9%; Marburg entry inh: inconclusive; Pf growth 96h: -25.7%; Shiga toxin inh: 22.7

Results for CCc1ccc(NC(=O)Cn2nc(C(F)(F)F)c3c2CCCC3)cc1 ?
Lassa entry inh: -2.6%[46.1 µM]; Marburg entry inh: -10.5%[46.1 µM]

Results for Cn1cc(S(=O)(=O)Nc2ccc3c(c2)OCCO3)cn1 ?
Pf growth 48h: 146.4%; CHX counter: 44.3*; Lassa entry inh: 2.2%; Marburg entry inh: -6.9%[46.1 µM]; Pf growth 96h: inconclusive; Shiga toxin inh: 103.1*

Results for Cc1ccc(S(=O)(=O)Nc2cc(S(=O)(=O)N3CCCCC3)ccc2N2CCOCC2)cc1 ?
Pf growth 48h: -12.4%; CHX counter: 2.1; Lassa entry inh: -29.0%[46.1 µM]; Marburg entry inh: inconclusive; Pf growth 96h: inconclusive; Shiga toxin inh: -6.2

Results for COc1ccc(NC(=O)CCN2CCCCCC2)cc1 ?
Pf growth 48h: -19.9%; CHX counter: 17.8; Lassa entry inh: 9.3%; Marburg entry inh: 10.1%; Pf growth 96h: -10.3%; Shiga toxin inh: 34.3

What do the screens show for `O=C1CC(N2CCN(c3ccc(S(=O)(=O)N4CCOCC4)cc3)CC2)C(=O)N1Cc1ccccc1` (stereo not given)?
Pf growth 48h: inconclusive; CHX counter: -1.4; Lassa entry inh: 0.2%; Marburg entry inh: 4.6%[46.1 µM]; Pf growth 96h: 14.4%; Shiga toxin inh: 34.1

How did O=C(Cn1nnc2ccccc21)OCC(=O)c1ccc(F)cc1 do in these assays?
Pf growth 48h: -0.5%; CHX counter: 9.4*; Lassa entry inh: -1.9%; Marburg entry inh: -26.7%[14.2 µM]; Pf growth 96h: 37.8%; Shiga toxin inh: 12.7

Results for CCOc1ccc(CN2CCN(Cc3[nH]c4ccccc4c3C)CC2CCO)cc1 (stereo not given) ?
Pf growth 48h: inconclusive; CHX counter: -3.1; Pf growth 96h: 10.4µM*; Shiga toxin inh: -23.0

How did COC(=O)c1cccc(NC(=S)NCCC2=CCCCC2)c1 do in these assays?
Pf growth 48h: 20.1%; CHX counter: 7.4; Lassa entry inh: inconclusive; Marburg entry inh: -23.6%; Pf growth 96h: 11.7µM*; Shiga toxin inh: 23.3

Results for CCCn1nc(C(=O)Nc2nc3ccccc3[nH]2)c2ccccc2c1=O ?
Pf growth 48h: 14.7µM*; CHX counter: -2.9; Lassa entry inh: 13.1%[46.1 µM]; Marburg entry inh: -20.5%; Pf growth 96h: inconclusive; Shiga toxin inh: 33.9

How did CC(C)(C)Nc1nc(SCC(=O)Nc2ccccc2)nc(N2CCOCC2)n1 do in these assays?
Pf growth 48h: 9.28µM*; CHX counter: 6.6; Lassa entry inh: -24.4%; Marburg entry inh: inconclusive; Pf growth 96h: inconclusive; Shiga toxin inh: 54.5

How did CCCCCCC(=O)Nc1ccc(Cl)cn1 do in these assays?
Pf growth 48h: 58.9%; CHX counter: 32.0*; Lassa entry inh: 1.3%; Marburg entry inh: 15.6%; Shiga toxin inh: 100.2*

What do the screens show for `COCCNC(=O)/C(C#N)=C/c1c(N2CCN(c3ccc(OC)cc3)CC2)nc2c(C)cccn2c1=O`?
CHX counter: 0.7; Lassa entry inh: -19.8%[46.1 µM]; Marburg entry inh: inconclusive; Pf growth 96h: inconclusive; Shiga toxin inh: -3.0

How did CC12CCC(C(=O)Nc3cc(F)ccc3F)(CC1=O)C2(C)C (stereo not given) do in these assays?
Pf growth 48h: 14.9%; CHX counter: -0.8; Lassa entry inh: 24.0%; Marburg entry inh: -24.3%[46.1 µM]; Pf growth 96h: 50.0%[1.15 µM]; Shiga toxin inh: -8.5
